# Shown are actives, neighbours in structure and some others; about 1.3% of the full set was active somewhere.
# EPAC2 ag = activates human EPAC2 exchange factor; Q8WZA2; EPAC2 activation, biochemical qHTS; response scale: 100% = 6.5 mM cAMP response; Potency, µM (series often up to 154 µM), most hits filed as activators; 360,000 tested, 0.079% active; note: nearly all actives have a fitted effect of over 50% in size
# Target sequence (Q8WZA2 whole entry, looked up): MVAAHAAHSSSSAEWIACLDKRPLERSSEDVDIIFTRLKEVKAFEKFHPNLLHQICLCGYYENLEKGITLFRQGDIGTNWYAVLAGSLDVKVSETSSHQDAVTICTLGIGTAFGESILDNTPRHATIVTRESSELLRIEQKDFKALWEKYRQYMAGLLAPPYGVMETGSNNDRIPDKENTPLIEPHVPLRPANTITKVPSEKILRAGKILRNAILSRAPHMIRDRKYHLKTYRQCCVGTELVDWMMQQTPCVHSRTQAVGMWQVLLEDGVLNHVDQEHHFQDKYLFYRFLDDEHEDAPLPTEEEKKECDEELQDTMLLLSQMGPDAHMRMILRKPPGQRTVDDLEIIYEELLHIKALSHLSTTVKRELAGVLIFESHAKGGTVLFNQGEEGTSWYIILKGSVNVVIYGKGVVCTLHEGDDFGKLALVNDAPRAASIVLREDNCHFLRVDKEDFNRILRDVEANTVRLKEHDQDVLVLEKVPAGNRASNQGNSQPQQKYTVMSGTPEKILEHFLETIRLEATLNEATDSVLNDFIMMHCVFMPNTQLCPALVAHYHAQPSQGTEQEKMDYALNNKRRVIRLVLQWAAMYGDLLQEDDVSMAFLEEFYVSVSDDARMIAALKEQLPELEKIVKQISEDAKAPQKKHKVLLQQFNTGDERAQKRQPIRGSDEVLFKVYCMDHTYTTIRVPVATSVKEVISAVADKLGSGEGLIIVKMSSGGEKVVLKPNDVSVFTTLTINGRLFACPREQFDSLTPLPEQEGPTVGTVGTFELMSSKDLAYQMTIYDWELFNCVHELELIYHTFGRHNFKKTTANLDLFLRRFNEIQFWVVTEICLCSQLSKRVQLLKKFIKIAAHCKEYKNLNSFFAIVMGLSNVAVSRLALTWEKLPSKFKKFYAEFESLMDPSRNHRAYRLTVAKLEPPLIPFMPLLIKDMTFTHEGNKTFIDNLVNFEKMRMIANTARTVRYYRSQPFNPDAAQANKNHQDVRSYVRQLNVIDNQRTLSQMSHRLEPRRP
#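 Exchange assay: 100 nM EPAC2 with 250 nM Rap1B-BODIPY-GDP and 50 uM GDP. Fluorescence (ex 480/em 540 nm) read every 5 min for 30 min at room temperature. Data normalized to 6.5 mM cAMP as agonist control.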
# EPAC2 antag = EPAC2 (human) antagonism | EPAC2 GEF exchange of Rap1B-BODIPY-GDP, fluorescence | Q8WZA2 | 360,000 tested, 0.18% active | AID 720708 | Potency, µM (highest dose often 114 µM), usual class: inhibitors; note: nearly all actives have a fitted effect of over 45% in size
# EPAC1 ag = EPAC1 (human) agonism; Potency, µM (series often up to 154 µM), actives largely listed as activators; EPAC1 agonist qHTS, biochemical assay; response scale: 100% = response to 6.5 mM cAMP; 360,000 tested, 0.073% active; note: nearly all actives have a fitted effect of over 60% in size
#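 Nucleotide exchange by EPAC1 (100 nM) on Rap1B–BODIPY-GDP (250 nM) in the presence of 50 uM GDP is tracked fluorescently at 480/540 nm over 30 min. Signals are normalized to a 6.5 mM cAMP control.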
# EPAC1 antagonist = antagonists of human EPAC1 | EPAC1 GEF assay, Rap1b-BODIPY-GDP exchange fluorescence | Potency, µM (titrated, usually from 115 µM), actives largely listed as inhibitors | AID 720709 | 360,000 tested, 0.14% active; note: nearly all actives have a fitted effect of over 50% in size
# USP1 inh = inhibitors of human USP1/UAF1 deubiquitinase; O94782; Potency, µM (highest dose often 57.1 µM), hits mostly inhibitors; recombinant USP1/UAF1, Ub-Rhodamine cleavage fluorescence; 390,000 tested, 0.23% active; note: nearly all actives have a fitted effect of over 60% in size
#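 1 nM enzyme complex + cpd, 15 min RT; start with Ub-Rho 150nM final; kinetic fluorescence ex 480/em 540, 6 reads q60 s. Buffer 50mM HEPES pH 7.8, 0.5mM EDTA, 0.1 mg/ml BSA, 1mM TCEP, 0.01% Tween-20.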
# 12-LOX inh = ALOX12 (human) lipoxygenase inhibition | 580,000 tested, 1.1% active | P18054 | Potency, µM (highest dose often 108 µM), hits mostly inhibitors | AID 1671190 | purified 12hLO, xylenol orange hydroperoxide absorbance
#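 Purified human 12hLO (150 nM final) in 25 mM Hepes, 0.01% Triton X-100, pH 7.0 was preincubated 15 min at room temperature with compound. Then 40 uM arachidonic acid was added, 30 min. Hydroperoxide was read by Fe-XO absorbance ratio 573/405 nm.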
# A number is an active result; n = inactive; u = inconclusive; x = no result given; ! = not active in a repeat; [ ] = another dose, or the depositor's remark. Calls come from the whole dose curve; as a rule, active = well fitted curve in the direction sought with a large enough effect; inconclusive = small, poorly fitted or top-dose-only effect, or another doubt; inactive = no such curve, though single readings can be large; an effect the other way counts as inactive or inconclusive.
SMILES,EPAC2 ag,EPAC2 antag,EPAC1 ag,EPAC1 antagonist,USP1 inh,12-LOX inh
COc1cc2c(cc1C(F)(F)F)N(C(=O)Nc1cc(F)cc(-c3cccnc3)c1)CC2,x,x,x,x,x,n
CC1CCC(NC(=O)CSc2ncnc3c2cnn3-c2ccccc2)CC1 (centres undefined),x,x,x,x,x,n
O=C(Nc1cccc(Cl)c1)c1nnc(C(=O)N2CCC(C(=O)NCCN3CCCC3)CC2)s1,x,x,x,x,x,n
CCOc1[nH]c(/N=C/c2ccco2)c(C#N)c1C#N,n[15.6 µM],n,n,n,n,17.8µM
O=C(CN1CCCCCC1)Nc1ccccc1Oc1ccccc1,n,40µM,n,n,n,n
O=C(CCl)N1c2ccccc2OCC1c1ccccc1 (centres undefined),n,n,n,n,n,n
COc1ccc(C(CC(=O)c2ccc3c(c2)OCO3)C(=O)O)cc1OC (centres undefined),n,n,n,n,n,n
O=C(Nc1cnc(-c2cccnc2)nc1)C1CCCC1,x,x,x,x,x,n
CC1=C(c2ccccc2)S(=O)(=O)N=C1Nc1ccc(C)c(Cl)c1,x,x,x,x,x,n
CSc1ccc(/C=C2\C(=O)Oc3ccccc32)cc1,x,x,x,x,x,31.6µM
Cc1nnc(Cn2c(=O)c(C#N)cn(C3CC3)c2=O)o1,x,x,x,x,x,n
Cc1nc(-c2ccncc2)[nH]c(=O)c1CC(=O)N(C)C(C)CC(C)C (centres undefined),x,x,x,x,x,n
Cc1oc(-c2cccs2)nc1C(=O)NCC(C)(C)N1CCOCC1,x,x,x,x,x,n
Cn1cc(/C=C/c2cc[n+](C)cc2)c2cc(F)ccc21,u,n,u,n,28.2µM,x
Cc1ccc(N2C(=O)CN(S(=O)(=O)c3ccc(C)cc3)CC2(C)C(=O)NCCC(C)C)cc1 (centres undefined),x,x,x,x,x,n
O[C@@H]1CO[C@H]2[C@@H]1OC[C@@H]2n1nnnc1SC1CCCC1,x,x,x,x,x,63µM
Cc1cc(C)c2c(CC(=O)O)c(C)[nH]c2c1,n,n,n,n,n,50µM
CCCOc1ccc(/C(O)=C2/C(=O)C(=O)N(CCOC)C2c2cccnc2)cc1 (centres undefined),x,x,x,x,x,n
O=C(C1CC1)N1CCC2(CC1)NC(=O)N(c1cccc(Cl)c1)N2,x,x,x,x,x,1.41µM
Cc1csc(NC(=O)c2cnc3c(c2)N(C(=O)Cc2ccc(C(C)C)cc2)CCC3)n1,x,x,x,x,x,n
Cc1ccc(/C=N/Nc2nc(C)cc(C)n2)cc1,n,n,n,u,n,u
Oc1ccc(-c2nc(C3CC3)nc3c2CN(CC2CCCCC2)CC3)cc1,x,x,x,x,x,n
CCOc1ccc(C(=O)OCC(=O)NC(N)=O)cc1OCC,x,x,x,x,x,n
CC(C)n1c(=O)[nH][nH]c1=S,n,u,n,n,n,35µM
Fc1ccc(/C=N/Nc2ccc(Cl)c(Cl)c2)cc1F,x,x,x,x,x,5.01µM
SMILES,EPAC2 ag,EPAC2 antag,EPAC1 ag,EPAC1 antagonist,USP1 inh,12-LOX inh
CCN(CC)CCNC(=S)NC(=O)c1cn(-c2ccccc2)nc1-c1ccc(OC)cc1,n,n,n,u,n,45µM
COC(=O)c1sc2ncccc2c1OCc1c(Cl)cccc1Cl,n,n,n,n,n,40µM
COC1CCN(C(=O)c2ccnc(-c3nnc4ccc(N5CCOCC5)nn34)c2)CC1,x,x,x,x,x,100µM
CCOc1cc(/C=C2\NC(=O)NC2=O)cc(I)c1OC(C)C,x,x,x,x,x,n
CN1C(=O)C2(CCN(C(=O)c3cccc(Br)c3)C2)c2ccccc21 (centres undefined),x,x,x,x,x,n
CNC(=S)N/N=C/c1ccc(SC)cc1,x,x,x,x,x,14.1µM
Cc1nc(NC(=O)c2ccccc2)sc1-c1csc(Nc2ccccc2Cl)n1,x,x,x,x,x,40µM
CC1=NN(c2nc(-c3ccc(F)cc3)cs2)C(=O)C1,n,n,n,n,n,x
NC(=S)Cc1nc(-c2ccc(Cl)cc2)cs1,n,n,n,n,n,35µM
CC[C@@]1(O)C(=O)OCc2c1cc1n(c2=O)Cc2cc3c(CN(C)C)c(O)ccc3nc2-1,u,n,u,n,25µM,u
Cc1nc(CC(=O)N/N=C/c2ccc(OCC(=O)O)cc2)cs1,n,n,n,n,n,n
N#Cc1nc(-c2ccc(S(=O)(=O)N3CCCC3)cc2)oc1N1CCC(Cc2ccccc2)CC1,x,x,x,x,x,n
CCCCCCCCN1C(=O)[C@H](CC(=O)NCc2ccc(C)o2)C[C@@]2(C(=O)OC)CC(C)(C)CC=C12,n,u,n,n,x,40µM
CCN(Cc1ccc(OC)c(F)c1)C(=O)c1nn(C)c(=O)c2ccccc12,x,x,x,x,x,n
Cc1nc(CCNC(=O)C2CNCCO2)sc1C (centres undefined),x,x,x,x,x,8.91µM
Cc1ccc(NC(=O)CN2C(=O)S/C(=C/c3ccc(-c4cccc(C(=O)O)c4)o3)C2=O)cc1,n,n,n,n,n,40µM
CCOc1cc(/C=N/NC(=O)c2ccc(-c3csc(Nc4ccc(C)cc4)n3)cc2)ccc1OCC(=O)O,n,n,u,40µM,n,u
COc1ccccc1CCC(=O)N1CCC2(CC1)NC(=O)N(c1cccc(F)c1)N2,x,x,x,x,x,10µM
Fc1ccccc1Nc1n[nH]c(=S)s1,n,n,n,n,n,25.1µM
CN(C)C(=S)NC(=S)Nc1ccc2ccccc2c1,n,n,n,n,n,35µM
CCN(CC)c1ccc2cc(C(=O)c3cccs3)c(=O)oc2c1,79µM,n,56µM,n,x,u
COc1ccc(-c2cc(-c3cccc(O)c3)cn3cncc23)cc1,x,x,x,x,x,15.8µM
COc1ccnc(-c2nnc3ccc(N4CCN(C(=O)c5ccco5)CC4)nn23)c1,x,x,x,x,x,n
CN1CCc2nc(SCc3ccc(Cl)cc3)c(C#N)c(-c3cccs3)c2C1,n,n,n,n,n,20µM
COc1ccc(/C=C2\Oc3cc(OS(=O)(=O)c4ccc(C)cc4)ccc3C2=O)cc1OC,x,x,x,x,x,n
SMILES,EPAC2 ag,EPAC2 antag,EPAC1 ag,EPAC1 antagonist,USP1 inh,12-LOX inh
COc1ccc2c(c1)O/C(=C\c1ccc(OS(C)(=O)=O)cc1)C2=O,x,x,x,x,x,n
CC(=O)C1=C(OC(=O)c2ccc(C)cc2)c2ccccc2S(=O)(=O)N1C(C)C,x,x,x,x,x,n
CCC(C)(C)C1CCC(=NNC(=S)Nc2ccccc2)CC1 (centres undefined),n,n,n,n,n,u
COc1ccc(-c2sc3ccc(N4CCOCC4)cc3c2C#CCO)cc1,n,n,n,n,n,20µM
COc1cc(C(=O)Nc2cc(-c3nc4ccccc4o3)ccc2C)cc(OC)c1OC,x,x,x,x,x,n
COc1ccc(-n2cnc(=S)[nH]c2=S)cc1,n,n,n,n,u,22.4µM
O=c1[nH]c2ccc(-c3csc(NC4CCCC4)n3)cc2[nH]1,x,x,x,x,x,35µM
O=S(=O)(NCc1cccs1)c1ccc2ccccc2c1,x,x,x,x,x,n
O=C(COc1c(Cl)cccc1Cl)Nc1cccc2cccnc12,x,x,x,x,x,n
CC(Sc1ncnc2nc[nH]c12)C(=O)Nc1cccc2ccccc12 (centres undefined),x,x,x,x,x,n

# Source: PubChem BioAssay (National Center for Advancing Translational Sciences (NCATS))
